Data as given in PubChem BioAssay (EPA / NIEHS).
Active and inactive are the calls of the source. How the source made its calls: active means hit-call score of the fitted dose curve at least 0.9, where 1 is the maximum; inactive means score below 0.9.

read-out: Interleukin-8 (IL8), CXCL8 (gene 3576); assay: BSK_3C_IL8: BioMAP Diversity Plus: 3C Assay for Interleukin-8 (IL8) Biomarker Activity (AID 2283020); details: primary human endothelial cells (HUVEC); actives raise or lower the signal
Description: BSK_3C is a cell-based, multiplexed-readout assay that uses umbilical vein endothelium, a human vascular primary cell, with measurements taken at 24 hours after chemical dosing in a 96-well plate.BSK_3C_IL8 is an assay component measured in the BSK_3C assay. It measures IL-8 antibody related to regulation of gene expression using ELISA technology.Data from the assay component BSK_3C_IL8 was analyzed into 1 assay endpoint. This assay endpoint, BSK_3C_IL8, was analyzed with bidirectional fitting relative to DMSO as the negative control and baseline of activity. Using a type of binding reporter, gain or loss-of-signal activity can be used to understand changes in the signaling as they relate to the gene CXCL8. Furthermore, this assay endpoint can be referred to as a primary readout, because this assay has produced multiple assay endpoints where this one serves a signaling function. To generalize the intended target to other relatable targets, this assay endpoint is annotated to the cytokine intended target family, where the subfamily is interleukins.
The levels of cell surface (or secreted, indicated by the prefix "s") biomarker endpoints were measured by ELISA. Overt cytotoxicity to cells in confluent adherent cultures (all systems other than the BT system) was assessed by measuring total protein levels using sulforhodamine B (SRB) staining in parallel cultures at the time of biomarker measurements, indicated as SRB endpoints. For proliferation assays for adherent cell types, individual cell types are cultured at sub-confluence and relative cell numbers quantified by SRB staining at time points optimized for each system (48 h: 3C and CASM3C systems; 72 h: BT and HDF3CGF systems; 96 h: SAg system). SRB was performed by staining cells with 0.1% SRB after fixation with 10% TCA and reading wells at 560 nm.Viability and proliferation of PBMC (T cells) was quantified by Alamar Blue reduction for the SAg and BT systems. For PBMC viability (referred to as PBMC Cytotoxicity within the assay endpoint names), cells were plated (75,000/well in a 96-well plate) and then chemical samples added for 1 h before addition of activators, SEB and TSST-1 (20 ng/mL final concentration each). Cells were incubated for 90 h. Then, Alamar Blue (20 uL/well) (Invitrogen, Cat DAL1100) was added for 6 h, and the plates were read with a fluorescence microplate reader at 546/580 nm (excitation/emission). For PBMC proliferation, cells were plated and activated as above but incubated for only 16 h prior to addition of Alamar Blue. Plates were read after 6 h.

**Q.** For `CC(O)CN(CCN(CC(C)O)CC(C)O)CC(C)O` (stereo not given), which outcome is on record?
**A.** Its outcome is “inactive”.

**Q.** How did the outcome turn out when `O=C1CCC(N2C(=O)c3ccccc3C2=O)C(=O)N1` (stereo not given) was run?
**A.** The outcome was “inactive”.

**Q.** Which outcome does the source give for `O=C(O)c1cccc(Oc2ccccc2)c1` here?
**A.** The outcome was “inactive”.

**Q.** Which AC50 does the source give for `Fc1ccccc1[C@@H](F)COC1CCC(Nc2ncnc3[nH]ncc23)CC1` (stereo not given in full) here?
**A.** The AC50 was 20 µM (active).

**Q.** For `CC(C)=CCCC(C)CCO` (stereo not given), which outcome is on record?
**A.** The outcome was “inactive”.

**Q.** With `O=C(O)CCN(C1(C(=O)NO)CCCC1)S(=O)(=O)c1ccc(Oc2ccc(F)cc2)cc1` as the compound, how does the outcome read?
**A.** The outcome was “inactive”.

**Q.** For `CCOc1cccc(-n2cc(C(=O)N3CCN(c4cc(C(=O)O)c5ccccc5c4)CC3)nc2-c2ccc(C)cc2)c1`, which AC50 is on record?
**A.** The AC50 was 11.9 µM (active).

**Q.** How did the outcome turn out when `COCCOc1cc2cc(C(=O)NC3CCN(C(C)C)CC3)n(CC(=O)Nc3ccc(Cl)cn3)c2cn1` was run?
**A.** The outcome was “inactive”.

**Q.** With `CCOC(=O)c1ccc(C2CCC(NC[C@H](O)COc3ccc(O)c(NS(C)(=O)=O)c3)CC2)cc1` (stereo not given in full) as the compound, how does the AC50 read?
**A.** The AC50 was 27.7 µM (active).

**Q.** With `O=C(CCCCCCCCc1cccnc1)N1CCC(C=C(c2ccccc2)c2ccccc2)CC1` as the compound, how does the AC50 read?
**A.** The AC50 was 8.66 µM (active).

**Q.** Which outcome does the source give for `C1N2CN3CN1CN(C2)C3` here?
**A.** The outcome was “inactive”.

**Q.** How did the outcome turn out when `CC(C)(O)c1coc(S(=O)(=O)NC(=O)Nc2c3c(cc4c2CCC4)CCC3)c1` was run?
**A.** Its outcome is “inactive”.

**Q.** Which outcome does the source give for `NC(=O)NO` here?
**A.** The outcome was “inactive”.

**Q.** How did the outcome turn out when `O=C(O)c1cc(N=Nc2ccc(S(=O)(=O)Nc3ccccn3)cc2)ccc1O` was run?
**A.** The outcome was “inactive”.

**Q.** Which AC50 does the source give for `Cn1c(=O)cc(Oc2ccc(F)cc2F)c2cnc(NCC(C)(C)O)nc21` here?
**A.** The AC50 was 1.91 µM (active).

**Q.** With `Cn1cnc([N+](=O)[O-])c1Sc1ncnc2nc[nH]c12` as the compound, how does the outcome read?
**A.** Its outcome is “inactive”.

**Q.** `Clc1nc(Cl)c(Cl)c(Cl)c1Cl` was tested. Which AC50 did it give?
**A.** Its AC50 is 14.2 µM (active).

**Q.** Which outcome does the source give for `CC(=O)OCCC(C)C` here?
**A.** Its outcome is “inactive”.

**Q.** Which outcome does the source give for `CC[C@H]1CC[C@H](NCc2cc3c(cc2OC)[C@H]2C[C@H]2C(=O)N3C)[C@H](c2ccccc2)N1` here?
**A.** The outcome was “inactive”.

**Q.** Which outcome does the source give for `Cc1ccc(N)cc1O` here?
**A.** The outcome was “inactive”.

**Q.** How did the outcome turn out when `O=c1[nH]c2ccc(S(=O)CCN3CCC(Cc4ccc(F)cc4)CC3)cc2o1` (stereo not given) was run?
**A.** The outcome was “inactive”.

**Q.** With `COCCOCCOCCOC` as the compound, how does the outcome read?
**A.** Its outcome is “inactive”.

**Q.** Which AC50 does the source give for `COc1cccc(-c2ccc(/C=C\CN3CCCCCC3)cc2Cl)c1` here?
**A.** Its AC50 is 31.9 µM (active).

**Q.** With `CNCc1ccc(NC(=O)c2c[nH]c3c2C(=O)CCC3)cc1` as the compound, how does the outcome read?
**A.** Its outcome is “inactive”.

**Q.** `CC(C)c1cccc(C(C)C)c1N1C(=O)c2ccc(O)cc2C1=O` was tested. Which AC50 did it give?
**A.** The AC50 was 4.86 µM (active).

**Q.** Which outcome does the source give for `Cc1ccc(C)c(O)c1` here?
**A.** Its outcome is “inactive”.

**Q.** `CCN(C(=O)c1cc(C)cc(OC[C@H](C)Nc2ccncc2)c1)C(C)C` was tested. Which outcome did it give?
**A.** The outcome was “inactive”.

**Q.** For `CCNc1ccccc1`, which outcome is on record?
**A.** The outcome was “inactive”.

**Q.** `CC(C)=CCCC(C)=CC=O` was tested. Which outcome did it give?
**A.** Its outcome is “inactive”.

**Q.** How did the outcome turn out when `Oc1ccc2c(c1)-c1ccccc1C2` was run?
**A.** Its outcome is “inactive”.

**Q.** For `CC(=O)OC[C@H]1O[C@@](COC(C)=O)(O[C@H]2O[C@H](COC(C)=O)[C@@H](OC(C)=O)[C@H](OC(C)=O)[C@H]2OC(C)=O)[C@@H](OC(C)=O)[C@@H]1OC(C)=O`, which outcome is on record?
**A.** The outcome was “inactive”.

**Q.** Which outcome does the source give for `O=C1OC(=O)C2C3C=CC(C3)C12` (stereo not given) here?
**A.** Its outcome is “inactive”.

**Q.** `CCCCCCCCCCCCc1ccccc1` was tested. Which outcome did it give?
**A.** The outcome was “inactive”.

**Q.** How did the outcome turn out when `CCOCCOCCOCCO` was run?
**A.** The outcome was “inactive”.

**Q.** Which outcome does the source give for `COC(=O)c1ccccc1O` here?
**A.** The outcome was “inactive”.

**Q.** Which outcome does the source give for `Cc1ccc(O)cc1` here?
**A.** The outcome was “inactive”.

**Q.** `C1=CCCC=CCCC=CCC1` was tested. Which outcome did it give?
**A.** Its outcome is “inactive”.

**Q.** With `CCC(C)(C)C(=O)O[C@H]1C[C@@H](C)C=C2C=C[C@H](C)[C@H](CC[C@@H]3C[C@@H](O)CC(=O)O3)[C@H]21` as the compound, how does the AC50 read?
**A.** Its AC50 is 26.5 µM (active).

**Q.** Which outcome does the source give for `CCOC(=O)CC(CC(=O)OCC)(OC(C)=O)C(=O)OCC` here?
**A.** Its outcome is “inactive”.

**Q.** How did the outcome turn out when `Nc1nc2ncc(CNc3ccc(C(=O)N[C@@H](CCC(=O)O)C(=O)O)cc3)nc2c(=O)[nH]1` was run?
**A.** The outcome was “inactive”.
